Each structure is given as a SMILES string. The campaign covered roughly 310,000 compounds. About 1,400 (0.45%) were called active.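 The calls were made as follows: active = B-score, a plate-corrected calcium signal, over three deviations above library mean, with baseline fluorescence within five deviations of library mean; inactive = the rest.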 Many of the other results were omitted from the sample, so actives are more common in it than they were.

For this assay, the target named is Regulator of G-protein signaling 4 (Homo sapiens) (UniProt P49798). The assay is described as follows: blockers of RGS4 function in M3R calcium signaling – cell-based, HEK293 M3R inducible RGS4, calcium flux, primary screen (AID 463165).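 Also: RGS4 expression induced by doxycycline in cells with stable M3 receptor.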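 As to B-score: B-score is computed from the integrated fluorescence ratio over baseline after carbachol; higher B-score means a larger calcium signal and so more RGS4 inhibition.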 Conditions: Fluo-4 calcium flux, at 10 µM, triggered by carbachol at its EC20; hits give high values.
Chain of Regulator of G-protein signaling 4 (Homo sapiens) (P49798 whole entry, looked up): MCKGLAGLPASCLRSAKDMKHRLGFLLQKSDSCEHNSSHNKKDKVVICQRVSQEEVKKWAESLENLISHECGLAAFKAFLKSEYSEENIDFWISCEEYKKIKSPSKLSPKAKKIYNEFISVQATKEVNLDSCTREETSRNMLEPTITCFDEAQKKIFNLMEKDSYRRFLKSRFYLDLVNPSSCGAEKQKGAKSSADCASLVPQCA
Take `Cc1cc(C)c2[nH]c(=O)c(C(c3nnnn3Cc3ccc4c(c3)OCO4)N3CCCC3)cc2c1` (stereo not given): the B-score result is “inactive”. Under `Cc1cc2c(c(=O)n1C)C(C(C)C)C(C#N)=C(N)O2` (stereo not given) stands “inactive”. Under `Cc1cc(=O)oc2cc(OC(C)C(=O)Nc3ccc(N4CCOCC4)cc3)ccc12` (stereo not given) stands “inactive”; under `COc1ccc(C(C[N+](=O)[O-])n2nc(C)cc2C)cc1` (stereo not given), 5.35 (active). Regarding `CCC(C)c1ccc(O)c(/C=N/O)c1` (stereo not given), the B-score entry is “inactive”. Under `CCCCN1C(=S)NC[C@@H]1C(C)CC` (stereo not given in full) stands “inactive”; under `O=C(/C=C/Sc1ncn[nH]1)c1ccc(Cl)cc1`, 12 (active); under `Cc1csc(NC(=O)C2=COCCO2)n1`, “inactive”.

Consider `Cc1cccc(N2C(=O)c3ccc(C(=O)Nc4cccc(C(=O)O)c4)cc3C2=O)c1`, for which the B-score entry is “inactive”. Under `O=C1/C(=C\c2cccnc2)CN(Cc2ccccc2)C/C1=C\c1cccnc1` stands 20.8 (active).

In the case of `CC(C)(CNC(=O)c1cc(=O)[nH]c2ccccc12)N1CCOCC1`, the B-score result was “inactive”. Under `O=S(=O)(Cc1cc(Sc2ccccc2)nc(-c2ccccc2)n1)c1ccccc1` stands “inactive”; under `Cc1ccc(C)c(Cn2nnc3c(=O)[nH]c(C(=O)Nc4ccc(F)cc4)nc32)c1`, 7.87 (active); under `O=C1CCCN1CCCNC(=S)Nc1ccc(F)c(Cl)c1`, “inactive”. For `O=C1CCNCCN1[C@H](CO)Cc1ccccc1`, the B-score entry was “inactive”. Under `Nc1ccc(-c2nnc(-c3ccccc3)o2)cc1` stands “inactive”; under `O=C(N/N=C/c1cc(Cl)cc([N+](=O)[O-])c1O)C(O)(c1ccccc1)c1ccccc1`, “inactive”; under `O=C(CCN1CCc2ccccc2C(O)(c2ccccc2)C1)c1ccc2c(c1)OCCO2` (stereo not given), 8.45 (active). Under `CS(=O)(=O)N(CC(O)Cn1c2ccccc2c2ccccc21)c1cccc2ccccc12` (stereo not given) stands 7.61 (active); under `CCn1c(O)c2ccc(C(=O)N=NC(=O)c3cccnc3)cc2c1O`, “inactive”; under `C=CCSc1nc(N)cc(=O)[nH]1`, “inactive”. The entry for `CCc1nnc(NS(=O)(=O)c2ccc(NC(=S)NC(=O)/C=C/c3cccs3)cc2)s1` is “inactive”; for `CN(C)c1ccc(/C=C/C(=O)c2ccc(O)cc2)cc1[N+](=O)[O-]` it is “inactive”; for `Cc1ccc(Sc2cc(N3CCOCC3)nc(-c3ccccc3)n2)cc1` it is 8.43 (active).

Turning to `Cc1c(NC(=O)c2cc(-c3ccc(Br)cc3)on2)c(=O)n(-c2ccccc2)n1C`, the B-score result was “inactive”.

For `C=C(C)C(=O)O[C@H]1C/C(C)=C\C(=O)/C=C(\C)[C@H](O)[C@@H]2OC(=O)C(=C)[C@@H]21`, the B-score is 5.6 (active). The entry for `O=C(O)C1C2C=CC(O2)C1C(=O)NCCc1cccc(Cl)c1` (stereo not given) is “inactive”; for `c1ccc(CN=C2Nc3ccccc3CS2)nc1` it is “inactive”. Under `O=C(CN1CCN(S(=O)(=O)c2ccc3ccccc3c2)CC1)NC(=O)NC1CCCCC1` stands “inactive”; under `C#CCOc1ccccc1/C=C1/C(=O)ON=C1C`, “inactive”; under `CCC(c1nnnn1Cc1ccco1)N(Cc1cc2cc(OC)ccc2[nH]c1=O)C1CCCCC1` (stereo not given), 16.8 (active). Under `O=C1C(=O)N(c2ccccc2)c2ccccc21` stands “inactive”; under `CS/C(=C\[N+](=O)[O-])Nc1ccc(C)cc1`, “inactive”.

`Nc1ccccc1SC(C[N+](=O)[O-])c1ccccc1` (stereo not given): the B-score was 7 (active). Under `COCCNC(=O)C(OC(=O)c1cccs1)c1ccc(F)cc1` (stereo not given) stands “inactive”; under `CCCN(CCc1ccccc1)C1CCc2c(O)cccc2C1` (stereo not given), “inactive”; under `CC(C)(C)Oc1ccccc1Nc1nc(NCCO)nc(N2CCCC2)n1`, “inactive”.

Consider `CC1CCCCC1NC(=O)c1cc(=O)[nH]c2ccccc12` (stereo not given), for which the B-score result is “inactive”. Under `CC(Oc1ccccc1)C(=O)Nc1c2c(nn1-c1ccccc1)CS(=O)C2` (stereo not given) stands “inactive”.

On to `CCOc1ccc(/C=N/NC(=O)CSc2ccccn2)cc1O`, for which the B-score is 4.74 (active).

As to `CCCCN1C(=O)CC(N2CCOCC2)C1=O` (stereo not given), the B-score entry was “inactive”. Turning to `Cc1ccc(CSCC2Nc3ccc(C(=O)N4CCN(c5ccc(F)cc5)CC4)cc3NC2=O)cc1` (stereo not given), the B-score entry was “inactive”. Under `NC(=O)C1CCN(CC(O)CSc2ccc(F)cc2)CC1` (stereo not given) stands “inactive”. On to `COc1cc(/C=C2/C(=O)NN(c3ccc(F)cc3)C2=O)cc([N+](=O)[O-])c1O`, for which the B-score entry is “inactive”. Under `O=C(/C=C/c1ccc(Cl)c([N+](=O)[O-])c1)c1cccnc1` stands 11 (active). As for `COC(=O)C1CCN(C(=O)c2cc(=O)[nH]c3ccccc23)CC1`, the B-score is 5.3 (active). Under `CCOc1ccc(/C=N/NC(=O)C(C)Sc2ccccn2)cc1OCC` (stereo not given) stands “inactive”; under `CC1=NN(c2ccc(Cl)c(C(=O)O)c2)C(=O)/C1=C/c1ccc(-c2ccccc2[N+](=O)[O-])o1`, “inactive”. On to `Nc1ccccc1/C=N\N=C/c1ccccc1N`, for which the B-score entry is “inactive”.

For `Cc1ccccc1Nc1nc(-c2cccnc2)cs1`, the B-score result is “inactive”. The entry for `CCOc1ccc(NC(=S)NC(=O)/C=C/c2ccc(OC)cc2)c([N+](=O)[O-])c1` is “inactive”; for `O=C(O)c1ccc2c(=O)n3c(nc2c1)/C(=C/c1ccc(OC(F)F)cc1OC(F)F)CC3` it is “inactive”. Consider `COc1ccc(C(F)(F)F)cc1N/C=C\c1nnnn1-c1ccc(C)cc1`, for which the B-score result is “inactive”. The entry for `Cc1nc(Nc2ccc(S(=O)(=O)N3CCCC3)cc2)c2nnn(Cc3ccccc3)c2n1` is “inactive”. `O=C(Nc1ccc(Cl)cc1)OCc1cc(-c2ccccc2)on1`: the B-score is 6.27 (active).

`COC(=O)Cn1cc(/C=C/[N+](=O)[O-])c2ccccc21`: the B-score was 14.7 (active). As to `CC(=O)Nc1ccc(S(=O)(=O)Nc2nc(-c3ccc(C(C)(C)C)cc3)cs2)cc1`, the B-score was 5.98 (active).

For the molecule `CC(=O)c1nn(-c2cccc(C(F)(F)F)c2)c(=O)[nH]c1=O`, the B-score entry is “inactive”.

For `Nc1c(-c2ccc(F)cc2)cnn1C1CCS(=O)(=O)C1` (stereo not given), the B-score entry is “inactive”. The entry for `C/C(=N\NC(=O)CSc1nc2ccccc2c(=O)n1-c1ccccc1C)c1cccs1` is “inactive”. As to `CCC(c1nnnn1Cc1ccco1)N(CCc1ccccc1)Cc1cc2cccc(C)c2[nH]c1=O` (stereo not given), the B-score entry was “inactive”.

Consider `COc1cc(/C=C2/C(=O)ON=C2C)ccc1OCc1ccccc1F`, for which the B-score entry was “inactive”. The entry for `C=CCOc1cccc(C2NC(=O)c3ccccc3O2)c1` (stereo not given) is “inactive”. For `COc1cc(/C=C2\SC(=O)NC2=O)ccc1OCc1ccc(Cl)nc1`, the B-score result is “inactive”. Turning to `CCN(CC)S(=O)(=O)c1ccc(N2CC(C(=O)NCc3cccnc3)CC2=O)cc1` (stereo not given), the B-score result is “inactive”. Under `Cc1cccc(CN2CCN(Cc3cnn(-c4ccccc4F)c3)CC2CCO)n1` (stereo not given) stands “inactive”; under `COc1ccc(-c2csc(Nc3ccc(O)cc3)n2)cc1`, 8.75 (active). The entry for `CCCCN(CCCC)CC(O)Cn1c2ccccc2c(=O)c2ccccc21` (stereo not given) is “inactive”; for `N#C/C(=C\C1=C(N2CCOCC2)C(=C\c2ccccc2)/CC1)C(=O)Nc1ccccc1F` it is “inactive”. The entry for `O=C(CSC1=NS(=O)(=O)c2cc(F)ccc2N1)Nc1ccccc1F` is “inactive”. Consider `CCOc1ccc(NC(=O)C/C(C)=N/NC(=O)Cc2cccs2)cc1`, for which the B-score was 7.41 (active). The entry for `S=c1[nH]nc(-c2cc(-c3ccccc3)n[nH]2)n1/N=C/c1c2ccccc2cc2ccccc12` is “inactive”; for `O=C(Nc1ccc(F)cc1)N1CCCC(c2nc3c(nnn3Cc3ccccc3Cl)c(=O)[nH]2)C1` (stereo not given) it is “inactive”. Under `O=C1NN(c2ccccc2)C(=O)/C1=C/c1ccc(-c2cccc(C(=O)O)c2)o1` stands “inactive”. As for `COc1cc(/C=N/NC(=O)c2cccnc2)ccc1OC(=O)c1cccc(Br)c1`, the B-score result is “inactive”. Under `CCOC(=O)c1ccc(NC(=O)Cc2cccs2)cc1` stands “inactive”; under `CCOC(=O)C1=NN(c2ccc(Cl)cc2)/C(=C/C2=NCCc3cc(OC)c(OC)cc32)S1`, 4.81 (active).

Consider `Clc1ccc(Nc2ncnc3c2nnn3Cc2ccccc2)cc1`, for which the B-score result is “inactive”. Under `O=C(CN1CCC(O)(c2ccccc2)CC1)Nc1ccc2c(c1)OCCO2` stands “inactive”. For the molecule `CCOCCCNC(=O)c1cc2c(=O)n3ccccc3nc2s1`, the B-score result is “inactive”. The figure for `COc1cc(Br)cc(/C=N/c2ncn[nH]2)c1O` is 5.03 (active); for `O=C(O)CCC(=O)N(Cc1ccccc1)Cc1ccccc1` it is “inactive”; for `C=CC(COCc1ccccc1)N(Cc1ccccc1)S(=O)(=O)c1ccccc1Br` (stereo not given) it is “inactive”. Under `CCOC(=O)c1ccccc1NC(=O)COC(=O)CCC(=O)N1CCOCC1` stands “inactive”. The entry for `O=C(OCc1ccc([N+](=O)[O-])cc1)C1CC(=O)N(Cc2ccccc2Cl)C1` (stereo not given) is “inactive”. Turning to `CCC(c1nnnn1Cc1ccccc1)N(Cc1cc2cc(OC)ccc2[nH]c1=O)CC1CCCO1` (stereo not given), the B-score entry is “inactive”.

With `COc1ccc(C(=O)CSc2nc(C)cc(C)n2)cc1[N+](=O)[O-]`, the B-score result was “inactive”. Under `CNc1nccc(-c2ccc(Cl)cc2)c1C#N` stands “inactive”. Turning to `[O-][n+]1ccc(OCc2ccccc2)cc1`, the B-score result is “inactive”. The entry for `CNc1nc(-c2ccccc2)cc(-c2ccccc2)n1` is “inactive”; for `CC(C)c1cc(C(=O)N/N=C/C(Br)=C/c2ccccc2)n[nH]1` it is “inactive”; for `Nc1cccc(-c2cc(-c3ccccc3)nc(-c3cccc(N)c3)n2)c1` it is 5.75 (active). Under `Cc1ccc(S(=O)(=O)N(CC(=O)NN=C2CCN(C)CC2)c2ccc(F)cc2)cc1` stands “inactive”; under `COCCn1c(SCC(=O)c2[nH]c(C)c(C(C)=O)c2C)nc2ccccc2c1=O`, “inactive”; under `COC(=O)N/N=C/c1cn(CCCOc2ccc(C)cc2)c2ccccc12`, “inactive”. The entry for `Cc1nc(-c2ccc(Cl)cc2)sc1C(=O)CBr` is “inactive”.

For the molecule `O=C(/C=C/c1ccc(N2CCOCC2)cc1)c1ccccc1`, the B-score result is “inactive”. For `CCOC(=O)C1=C(CN2CCc3ccccc32)NC(=O)NC1c1ccc(Cl)cc1` (stereo not given), the B-score entry is “inactive”. The entry for `CCc1ccc(C2C(C#N)=C(N)N(N(C)C)C3=C2C(=O)CCC3)s1` (stereo not given) is “inactive”; for `Cc1cc(-c2n[nH]c(=S)n2/N=C/C(Br)=C/c2ccccc2)n[nH]1` it is 7.31 (active); for `CN1C(=O)/C(=C\c2ccc(-c3ccccc3)o2)SC1=S` it is “inactive”. The entry for `CC(OC(=O)CCc1nc(=O)c2ccccc2n1C)C(=O)NCc1ccc2c(c1)OCO2` (stereo not given) is “inactive”; for `CC(C)CN(C(=O)CN1CCN(S(=O)(=O)c2ccccc2)CC1)c1c(N)n(CC(C)C)c(=O)[nH]c1=O` it is “inactive”. The entry for `Cc1nc(-c2ccccc2)sc1C(=O)/C=C/N(C)C` is “inactive”.

For the molecule `COC(=O)c1c(C(=O)OC)c2n(c1C)CCS2`, the B-score result was “inactive”. The entry for `Nc1nc(NCC2CCCO2)nc(Nc2ccccc2F)c1[N+](=O)[O-]` (stereo not given) is “inactive”. The entry for `Cc1cccc(C(=O)NC(=S)N(C)C2CCCCC2)c1` is “inactive”; for `COc1cccc(Nc2nc(N)c([N+](=O)[O-])c(NCc3ccco3)n2)c1` it is “inactive”; for `O=C(Nc1ccccc1)OCc1cn(-c2ccc(Cl)cc2)nn1` it is “inactive”.

As to `CCOc1ccccc1NC(=O)Cc1cccs1`, the B-score result was “inactive”.

These data come from PubChem BioAssay AID463165 (Johns Hopkins Ion Channel Center, 2010).
